An excerpt weighted towards active compounds, which were near 6.6% of everything screened.
TGFb inhibitor – qHTS for Inhibitors of TGF-b | AID 588855, 2011 | HepG2 CAGA-GFP TGF-b/SMAD3 reporter, GFP fluorescence, 18 h; TGF-beta stimulated, 500 pg/mL final | Potency, µM (highest dose often 46.1 µM), without a hit: at the top dose activity, negative = inhibition, hits mostly inhibitors | actives 1.2% (n = 410,000); also: % is scaled to controls: 0 for no effect and ±100 for the full control effect; nearly all actives have a fitted effect of over 65% in size
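Read-out: total well GFP (ex488/em500-530) summed from mean per-cell fluorescence. Cells: HEPG2 CAGA-GFP, 1% FBS DMEM, 18 h at 37 degrees C with 500 pg/mL final TGF-beta. Unstimulated wells served as the full-inhibition control; stimulated DMSO wells = 0%.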
HepG2 tox – qHTS for Inhibitors of TGF-b: Cytotox Counterscreen. HepG2 CAGA-GFP viability, ATP luminescence, 18 h. Potency, µM (top dose mostly 46.1 µM), for inactives: at the top dose activity change, negative = cytotoxicity, usual class: cytotoxic. actives 0.76% (n = 410,000). AID 588856, 2011
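CellTiter-Glo luminescence gave cytotoxicity after 18 hours at 37 degrees C. The cells were HepG2 CAGA-GFP in 1% FBS DMEM, stimulated with 500 pg/mL TGF-beta after compound addition. %Activity was normalised to no-cell wells (complete cell-killing) and DMSO (no toxicity), and curves were fitted and classified.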
HT1080 IDH1KD tx – qHTS for induction of synthetic lethality in tumor cells producing 2HG: qHTS for the HT-1080-IDH1KD cell line; HT-1080 IDH1 knockdown viability, ATP luminescence, 48 h; Potency, µM (doses to about 46.1 µM), for inactives: at the highest dose activity, negative = toxicity, hits mostly cytotoxic; actives 2% (n = 360,000); AID 686971, 2013;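 also: 0% = DMSO wells and -100% = cell-free medium wells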
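Knockdown cells (IDH1KD HT-1080) received compounds 2 h after plating at 750 cells/well and were kept 48 h at 37 °C in 5% FBS RPMI. A CellTiter-Glo luminescence read gave % activity for curve fitting.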
KB-V1 MDR tox – qHTS assay for MDR1-selective chemotherapeutics: Primary screen using the drug-selected MDR subline cells KB-V1; KB-V1 MDR cells viability, CellTiter-Glo, 72 h; Potency, µM (series often up to 46.1 µM), hits mostly cytotoxic; actives 3.4% (n = 400,000); also: % is scaled to controls: 0 for no effect and ±100 for the full control effect; nearly all actives have a fitted effect of over 60% in size
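In this primary screen, KB-V1 cells overexpressing P-gp are incubated with library compounds (lowest to highest concentration) for 72 h at 37 degrees C before a luminescent ATP viability read.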
KB-3-1 cytotox – qHTS assay for MDR1-selective chemotherapeutics: Primary screen using the parental adenocarcinoma cell KB-3-1 | AID 1347075, 2019 | actives 1.4% (n = 400,000) | Potency, µM (series often up to 46.1 µM), usual class: cytotoxic | KB-3-1 viability, CellTiter-Glo ATP luminescence, 72 h; also: % is scaled to controls: 0 for no effect and ±100 for the full control effect; nearly all actives have a fitted effect of over 60% in size
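Here the drug-naive KB-3-1 line serves as comparator for MDR sub-line selectivity; cells received compound titrations, 72 h at 37 °C, then CellTiter-Glo readout.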
HT1080-NT tox – qHTS for induction of synthetic lethality in tumor cells producing 2HG: qHTS for the HT-1080-NT fibrosarcoma cell line. HT-1080-NT fibrosarcoma viability, CellTiter-Glo ATP luminescence, 48 h. Potency, µM (doses to about 46.1 µM), inactives show top-dose activity, negative = less viability, actives largely listed as cytotoxic. actives 1.6% (n = 360,000). AID 686970, 2013;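 also: NT is the 2HG producing partner of a matched IDH1 knockdown line; 0% = DMSO-treated cells and -100% = media-only wells without cells; nearly all actives have a fitted effect of over 55% in size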
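A 48-hour cytotoxicity screen used HT-1080-NT cells plated 2 hours before compound delivery. ATP-based CellTiter-Glo luminescence measured viability, normalized to DMSO and no-cell controls.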
Numbers without * were called inactive; i = inactive; u = inconclusive; x = no result shown. Calls follow the shape of the dose curve; as a rule, active = well fitted curve in the direction sought with a large enough effect; inconclusive = small, poorly fitted or top-dose-only effect, or another doubt; inactive = no such curve, though single readings can be large; an effect the other way counts as inactive or inconclusive. Potency is read from the fitted curve at half-maximal effect.

SMILES | TGFb inhibitor | HepG2 tox | HT1080 IDH1KD tx | KB-V1 MDR tox | KB-3-1 cytotox | HT1080-NT tox
CC(C)(C)CC(C)(C)N=C1Nc2cc(Cl)c(Cl)cc2NC12C[C@H]1CCC(=O)N3CC[C@@H](C2)[C@@H]13 (stereo not given in full) | 11.2µM* | 12.6µM* | -5.5% | u | u | -16.0%
COc1ccc(C(=O)N2N=C(c3cccs3)CC2c2ccccc2O)cc1 (stereo not given) | u | 11.2µM* | u | i | i | u
Cc1ccc2nc(NCc3ccco3)c(C=NCc3ccco3)c(=O)n2c1 | -11.7% | -1.0% | -1.2% | i | i | 1.7%
CC(=O)N1CCN(c2ccc(Nc3ncnc4c3oc3ccccc34)cc2)CC1 | 7.9% | -22.7% | u | 20.6µM* | u | -17.7%
CC(C)CC(=O)NC(=S)NCCc1ccccc1 | -5.5% | -20.1% | 3.7% | i | i | -8.5%
COc1ccc2c(C)c(CCC(=O)NCc3cccc(Cl)c3)c(=O)oc2c1 | -8.2% | -14.0% | x | i | i | x
Cc1cccc(NC(=O)C2CCC(CNS(=O)(=O)c3csc(C(N)=O)c3)CC2)c1C (stereo not given) | -15.3% | -11.7% | x | u | i | x
Fc1ccc(N2CCN(c3ncnc4[nH]ncc34)CC2)cc1 | 5.5% | -18.2% | x | i | i | x
CCN(C(=O)CSc1ccc2ccccc2n1)C1CCCCC1 | u | 5.4% | 19.0% | 18.4µM* | u | 18.7%
CC(=NCCc1c(C)[nH]c2ccc(OCc3ccccc3)cc12)C1=C(O)CC(c2ccccc2)CC1=O (stereo not given) | 11.8% | 3.7% | -16.9% | u | i | -28.9%
CCOC(=O)C1=C(O)C(=O)NC(c2ccccc2)=C(OC2CCCCC2)C1 | -6.0% | 7.0% | -10.2% | 14.6µM* | u | -10.0%
CCn1cc(C(=O)NCc2ccc(F)cc2)c(=O)c2cc(S(=O)(=O)N(C)C)ccc21 | -12.0% | -12.3% | x | i | i | x
CCOC(=O)N1CCC(Nc2cc(C)nc3c(-c4ccccc4OC)c(C)nn23)CC1 | -26.7% | -40.9% | -16.5% | i | i | -5.8%
Cc1cc(C)c2c(c1)OC(=O)CC2c1ccc2c(c1)OCO2 (stereo not given) | -13.8% | 10.6% | 3.1% | i | i | 10.7%
CCN(CC)S(=O)(=O)c1cccc(C(=O)NCC2CCCO2)c1 (stereo not given) | -2.3% | -2.0% | 2.1% | i | i | -4.3%
O=C1C=C(Nc2ccccc2O)c2ccccc2C1=O | 1.78µM* | 2.51µM* | u | 20.6µM* | 18.4µM* | u
NCc1csc(NC(=O)Nc2cccc(C(F)(F)F)c2)n1 | u | -48.3% | u | i | i | -18.2%
CCn1c(=O)c2cc(C(=O)NCCCOC)sc2c2ccccc21 | 18.2% | 4.7% | u | u | u | u
O=C(Nc1ccc(Oc2ccccc2)cc1)c1ccc2sc([C@H]3C[C@H](O)[C@@H](CO)O3)nc2c1 | -0.7% | -28.2% | 2.59µM* | i | i | 7.31µM*
Cc1nc(-c2ccccc2)sc1CCNS(=O)(=O)c1ccc(Br)cc1 | 11.2µM* | -42.6% | x | 20.6µM* | u | x
O=C(Nc1ccccc1)C1CCN(c2ncc(-c3ccc4c(c3)OCCCO4)s2)CC1 | x | x | x | i | i | x
Cc1cc(Nc2cccc(Cl)c2)nc(NCc2ccccc2)n1 | 17.8µM* | -93.8% | u | i | u | u
COCc1cc(CN2CCCC2)c(O)c2ncccc12 | u | -25.9% | 0.631µM* | u | u | 1.12µM*
O=C(Nc1cccc(Br)c1)c1ccc(CN2CCc3ccccc3C2)cc1 | u | -18.1% | u | u | u | 16.4µM*
CCOC(=O)C(=CNc1ccc(N2CCCCC2)c(S(=O)(=O)Nc2ccccc2OC)c1)C(=O)OCC | -23.9% | -2.0% | 0.4% | u | i | 2.5%
SMILES | TGFb inhibitor | HepG2 tox | HT1080 IDH1KD tx | KB-V1 MDR tox | KB-3-1 cytotox | HT1080-NT tox
CN(C)CCCNC(=O)c1cc2sc3ccccc3c2s1 | 0.0% | 20µM* | 18.4µM* | i | i | 18.4µM*
COC(=O)c1ccc(NS(=O)(=O)c2cc(-c3cc(C)no3)ccc2OC)cc1 | -16.8% | -18.8% | x | u | 5.8µM* | x
O=C(c1ccccc1-c1nc(-c2ccccc2)no1)N1CCOCC1 | 4.0% | 0.1% | -11.5% | 11.6µM* | i | 10.1%
COc1ccc(NC(=O)N(C)C[C@H]2Oc3c(NC(=O)c4ccncc4)cccc3C(=O)N([C@H](C)CO)C[C@@H]2C)cc1 | 1.1% | 7.8% | -4.1% | i | i | 24.0%
Cc1cccc2cc(C#N)c(NCc3ccccc3)nc12 | -8.8% | -0.3% | 3.7% | i | i | 2.5%
O=C(CSCC(=O)NN=Cc1ccccc1O)NN=Cc1ccccc1O | -20.9% | -9.6% | 20.6µM* | x | x | u
Cc1c(NS(=O)(=O)c2ccc(Br)cc2)c(=O)n(-c2ccccc2)n1C | 0.2% | -7.6% | 4.6% | i | i | 0.6%
Cc1c(Cl)ccc2sc(N3CCN(C(=O)C4CC4)CC3)nc12 | 17.8µM* | -40.9% | x | i | i | x
O=C(Nc1nc(-c2ccccc2)cs1)c1ccc(=O)[nH]c1 | 9.8% | -2.7% | -18.0% | 18.4µM* | u | u
COc1ccc(NC(=O)C(=O)c2cc(C)n(-c3ccc(C)cc3)c2C)cc1Cl | u | -38.1% | x | i | u | x
CC1=C(c2ccc(C)cc2)S(=O)(=O)NC1=NCCCN1CCN(c2ccc(F)cc2)CC1 | u | -26.6% | x | x | x | x
Cc1cnc(C(=O)Nc2nc(-c3ccccc3)cs2)cn1 | 26.2% | -1.4% | -11.1% | 23.1µM* | i | -3.5%
CCOC(=O)c1c(C)[nH]c(C)c1S(=O)(=O)NCC(=O)N1CCN(c2cccc(C)c2)C(C)C1 (stereo not given) | -19.1% | -15.0% | x | i | i | x
C(=N\Nc1nc(Nc2ccccc2)nc(Nc2ccccc2)n1)/c1ccncc1 | u | 12.6µM* | 0.9% | i | u | -18.5%
COc1cccc(CNc2nc3cc(-c4ccc(F)cc4)sc3c(=O)n2C)c1OC | -2.1% | -25.8% | u | i | i | -12.8%
COc1ccc(CNc2ncnc3sccc23)cc1OC | 3.6% | 5.4% | -26.7% | 16.4µM* | u | u
O=C(COCc1cc(-c2cccs2)on1)Nc1cccc(Cl)c1Cl | 14.0% | -9.7% | x | i | i | x
